# From ChEMBL document CHEMBL3988442, “University of Dundee, Small-Polar-MMV Screening Library” (2021)
# Hit rate of the full screen: of about 48,000 compounds, about 13,000 (27%) showed an effect of 50% or more. Some of the results follow.
# System: Wolbachia pipientis
# Assay: Anti-Wolbachia Cell-Based Screen
# Format: functional
# Design: scale not given: in the data most compounds retested in dose-response had high values
# Conditions: 5 µM
row,Compound,Percent Effect [%]
1,CNC(=O)Cc1nc(CNc2ccc(SC)c(F)c2)cs1,0.08952
2,O=C(N[C@@H]1CN(Cc2ccc(F)cc2)C[C@H]1O)c1cscn1,113.4
3,Cc1cccc(-c2noc(CN3CCCC(Cn4cncn4)C3)n2)c1 (stereo not drawn),6.393
4,CN(C)C(=O)CN1CCOCC2(CCN(CC3CCOC3)CC2)C1.O=C(O)C(F)(F)F.O=C(O)C(F)(F)F (stereo not drawn),-17.88
5,COCc1c(Br)cccc1NC(=O)N(C)CCO,-0.915
6,Cc1ccccc1-n1cc(CN(C)C[C@@H]2CCCN3CCCC[C@H]23)cn1,9.143
7,CN1CCN(c2cc(NC(=O)Cn3ccc4ccccc43)ncn2)CC1,-1.04
8,CN(Cc1cccnc1)c1nc(-c2ccccn2)nc2c1CCNCC2,-5.428
9,N#Cc1ccc(F)c(CN2CCc3sccc3C2)c1,10.21
10,Cc1ccccc1CC(=O)N(C)C1CCCC1,-4.156
11,CCc1noc(C(C)N(C)CC(=O)Nc2cccc(C)n2)n1 (stereo not drawn),0.4126
12,Cc1cnc(-c2nc(C3CCN(Cc4ccccc4O)CC3)no2)cn1,140.6
13,CO[C@H]1CO[C@@]2(CCCN(C(=O)C3=CCCCC3)C2)C1,-11.4
14,Cc1cnn(CC2CCCN2C(=O)c2c(F)cccc2Cl)c1 (stereo not drawn),118.3
15,Cc1noc(C)c1CN1C[C@@H](NS(=O)(=O)N(C)C)[C@H](C(C)C)C1,-5.186
16,O=C(NC1(c2cccc(F)c2)CCOCC1)c1ccoc1,-9.671
17,CCc1noc(C(C)N2CCN(Cc3ncc(C(C)(C)C)o3)CC2)n1 (stereo not drawn),-21.42
18,O=C(NCCCc1cccs1)N1CCCCC1CCO (stereo not drawn),-11.71
19,CC(=O)N[C@@H]1CN(Cc2ccccc2-n2cccn2)C[C@H]1C(C)C,1.725
20,CN(Cc1nc(-c2cccnc2)no1)C(=O)c1cnc2n1CCCC2,-9.583
21,Cn1cnnc1C1CCCN(C(=O)NCc2ccc3c(c2)OCO3)C1 (stereo not drawn),-7.5
22,Cc1ccc(C(=O)Nc2cn[nH]c2)cc1C,-10.82
23,O=S1(=O)[C@@H](c2ccccc2)[C@H](CO)CN1c1ccccc1,106.6
24,CC(C)c1ccc(OCCC(=O)N2CCC(CC(N)=O)CC2)cc1,-11.97
25,O=C(c1ncoc1C1CCCO1)N1CCC2(CCCCC2)CC1 (stereo not drawn),-6.426

row,Compound,Percent Effect [%]
1,Cc1c(Cl)c(CN2CCCC2Cn2cncn2)nc2ccccc12 (stereo not drawn),0.2475
2,O=C(O)C(F)(F)F.c1cnc(N2CCO[C@H]3CN(Cc4csnn4)C[C@H]32)cn1,6.84
3,CC(C)OCc1nn(C)c2c1CCN(Cc1ccco1)C2.O=C(O)C(F)(F)F,-9.352
4,CN1CCN(C(=O)c2ccccc2)CC(Cc2cc(N(C)C)ncn2)C1 (stereo not drawn),80.45
5,COCC1CN(C(=O)Cc2ccsc2)Cc2c1cnn2C (stereo not drawn),-19.19
6,CN(C)C(=O)N1CCN(Cc2ccc3occc3c2)[C@H]2CS(=O)(=O)C[C@H]21,-2.327
7,Cc1ccnc(NC(=O)c2ccc(Br)o2)c1,-3.231
8,O=C(NCC1(c2ccc(F)cc2)CCC1)N1CCC2(CCOCC2)C1,-1.308
9,O=C(NCCc1ccc(F)cc1)NCC(O)c1cccc(F)c1 (stereo not drawn),98.05
10,CCc1cnc(CN(C)C2CCN(c3sccc3C#N)C2=O)s1 (stereo not drawn),1.692
11,CCOCC(=O)N1CCCn2c(CN3CCOCC3)nnc2C1,89.68
12,Cc1oc(C)c(C(=O)NS(=O)(=O)c2ccc3c(c2)OCCO3)c1Br,78.36
13,CC(C)c1noc(CCC(=O)Nc2cc(C(F)(F)F)c[nH]c2=O)n1,-36.07
14,COCc1nnc(C(=O)N(C)Cc2ccc(OC)cc2)o1,-21.92
15,CNS(=O)(=O)c1cccc(C(C)NCc2ccc(C)c(C)c2)c1 (stereo not drawn),-2.241
16,CC1N(C)C(=O)COC12CCN(Cc1nccs1)CC2.O=C(O)C(F)(F)F (stereo not drawn),126.1
17,CCCc1cc(C(=O)NC2CCCCNC2=O)[nH]n1 (stereo not drawn),-7.069
18,CCS(=O)(=O)N1CC[C@H]2C(=O)N(Cc3cccnc3)CCO[C@H]2C1.O=C(O)C(F)(F)F,-12.91
19,O=C(c1cccs1)N1CC(C(=O)N2CCCC2)C2(CCOCC2)C1 (stereo not drawn),-9.07
20,Cc1cc(C(=O)N2CCO[C@H]3[C@H](Oc4ccccn4)CC[C@@H]32)c(C)[nH]1.O=C(O)C(F)(F)F,-3.803
21,CN(C)c1ccc(C(=O)NCc2csc(Br)c2)cn1,132.1
22,CCc1nccc(CN2CCC(CNC(=O)[C@H]3CC[C@H](C)CC3)C2)n1 (stereo partly drawn),-6.322
23,Cc1cc(C)n(C2CN(C(=O)CN3C(=O)CSc4ccccc43)C2)n1,2.557
24,O=C1COC2(CCN(Cc3ccco3)CC2)CN1Cc1cccnc1,107.7
25,O=C(c1cc(CC2(NC3CCCCC3)COC2)no1)N1CCCCC1,6.649

row,Compound,Percent Effect [%]
1,O=C(CCc1ccc2c(c1)OCO2)N1CCCC(n2cccn2)C1 (stereo not drawn),-13.74
2,CC(=O)N1CCC(n2ccc(-c3cnc(NCC(C)C)nc3)n2)CC1,75.49
3,COCCN1C(=O)CO[C@H]2CN(Cc3cccc(OC)c3F)C[C@@H]21,149.6
4,Cc1noc(C)c1CN1CC[C@H]2OCC[C@@H](C(=O)NCC3CC3)[C@H]2C1.O=C(O)C(F)(F)F,-0.6103
5,CCN(C)CC(=O)N1CCc2nc(NC)nc(C(=O)N3CCCC3)c2C1,92.7
6,CC(C)n1[nH]c(=O)c2c1NC(=O)CSC2C1CCCCC1 (stereo not drawn),-15.8
7,Cc1nn(C)c2nc(NC(C)c3n[nH]c(=O)[nH]3)sc12 (stereo not drawn),96.4
8,O=C(NCC1OCCc2cn(CC3CCOCC3)nc21)c1ccsc1.O=C(O)C(F)(F)F (stereo not drawn),-9.912
9,COc1ccc(-c2nnc(CN3CCCC3Cn3cncn3)o2)cc1 (stereo not drawn),93.03
10,CCn1cc2c(n1)C(COCC1CC1)CN(C(=O)c1ccsc1)C2 (stereo not drawn),2.501
11,COc1cc(NCC(c2ccccn2)N2CCOCC2)ncn1 (stereo not drawn),-14.18
12,Cl.Cl.OC(CN1CCN(Cc2cccc(F)c2)CC1)C1CC1 (stereo not drawn),-1.915
13,CC(C)(CNC(=O)c1ccco1)CNC(=O)c1ccco1,-33.3
14,CCc1cnc(N2C[C@H]3C[C@H](C(=O)NCC(C)C)[C@@H](C2)O3)nc1,-2.395
15,O=C(c1cc(COc2ccc3c(c2)OCO3)[nH]n1)N1CCCC(O)C1 (stereo not drawn),-9.09
16,c1ccc2oc(CN3CCCC3Cn3cncn3)nc2c1 (stereo not drawn),131.5
17,CCCC1CCCN(Cc2csc(-c3cnn(C)c3)n2)CC1 (stereo not drawn),-16.04
18,CC(C)c1cc(C(=O)N2CCc3ccccc3C2C(=O)O)nn1C (stereo not drawn),7.9
19,CCN(CC)CC1CN(Cc2nccs2)Cc2nccn2C1.O=C(O)C(F)(F)F.O=C(O)C(F)(F)F (stereo not drawn),-6.3
20,CN(C(=O)Cc1ccc2c(c1)OCCO2)C1CCCCC1,-4.303
21,CN1CC(=O)N(c2cccnc2)Cc2c(NC3CC3)ncnc21,103.4
22,Cn1cc(CN2CCOC3(CCCN(C(=O)c4ccco4)C3)C2)cn1.O=C(O)C(F)(F)F (stereo not drawn),-10.52
23,COc1ccc(C(=O)C2CCCN(c3cc(OC)ncn3)C2)c(C)c1 (stereo not drawn),-87.76
